Experimental data published in PubChem BioAssay AID1645838 (ICCB-Longwood Screening Facility, Harvard Medical School, 2021).
Several values for one entry are separate records, joined by “and”; a condition that tells them apart may be missing. Equal values may be shown once. Out of some 2,000 compounds screened, about 100 (5%) were called active. Cut-off read from the data, not from the text of the source: active = z-score above about 2; inactive = the rest. For the sample, actives were picked, then their nearest neighbours and some compounds at random. The source holds several records for some structures; these can differ, active in one and inactive in another.

Experiment: modulators of mitochondrial supercomplex assembly, cell-based, luminescence, Hoechst nuclei count (AID 1645838);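 note: control cybrid cells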;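 for z-score: higher means more mitochondrial supercomplex formation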
Details: Cells, luminescence/Hoechst cell count ratio, supercomplex reporter; for z-score: stronger effect = higher value; for cell count: measured here: cell number, Hoechst nuclei count; for outcome: library stock 10 mM
[1] = library stock concentration (final well concentration not given) 80 uM
[2] = library stock concentration (final well concentration not given) 400 uM
[3] = library stock concentration (final well concentration not given) 2 mM
[4] = library stock concentration (final well concentration not given) 10 mM
[5] = library stock concentration (final well concentration not given) 46 uM
[6] = library stock concentration (final well concentration not given) 278 uM
[7] = library stock concentration (final well concentration not given) 1.67 mM

CC1CN(Cc2ccccc2)CC1c1nc2c(cnn2C2CCOCC2)c(=O)[nH]1 (stereo unspecified)
z-score [1]: -0.245 (inactive)
z-score [2]: -0.201 (inactive)
z-score [3]: -0.281 (inactive)
z-score [4]: -0.05 (inactive)
cell count [1]: 6480
cell count [2]: 6460
cell count [3]: 6500
cell count [4]: 5630

CCCCCOc1ccccc1C(O)CC#CCCCC(=O)OC (stereo unspecified)
z-score: -0.738 (inactive)
cell count: 4890

COc1cc(C)c(Sc2cnc(NC(=O)c3ccc(CNC(C)C(C)C)cc3)s2)cc1C(=O)N1CCN(C(C)=O)CC1 (stereo unspecified)
outcome: inactive; censored for cell count
z-score [1]: -0.488 (inactive)
z-score [2]: -0.307 (inactive)
z-score [3]: 0.194 (inactive)
cell count [1]: 4600
cell count [2]: 4380
cell count [3]: 4120

CC(CSC(=O)c1ccccc1)C(=O)N1CC(Sc2ccccc2)CC1C(=O)O (stereo unspecified)
z-score [1]: -0.846 (inactive)
z-score [2]: -0.854 (inactive)
z-score [3]: -0.642 (inactive)
z-score [4]: -0.914 (inactive)
cell count [1]: 6770
cell count [2]: 5990
cell count [3]: 6700
cell count [4]: 6110

CCCCC[C@H](O)/C=C/[C@@H]1[C@@H](C/C=C\CCCC(=O)N(CC)CC)[C@@H](O)C[C@H]1O
z-score: -1.04 (inactive)
cell count: 5830

NC(=O)c1noc(C(CCCC2CCCCC2)CC(=O)NO)n1 (stereo unspecified)
z-score [5]: -0.365 (inactive)
z-score [6]: -0.421 (inactive)
z-score [7]: -0.0342 (inactive)
z-score [4]: 2.42 (active)
cell count [5]: 6320
cell count [6]: 6380
cell count [7]: 5390
cell count [4]: 2560

C=C1C(=O)O[C@H](CCCCCCCC)[C@H]1C(=O)O
z-score: -0.4 (inactive)
cell count: 5960

CCCCC/C=C\CCCCCCCCCCCCC(=O)O
z-score: -0.87 (inactive)
cell count: 5480

CN(C)CCCCCCOc1ccc(-n2ccnc2)cc1
z-score: 2.07 (active) and 0.161 (inactive)
cell count: 4900 and 5850

COc1ccc(CCCOC(Cn2ccnc2)c2ccc(OC)cc2)cc1 (stereo unspecified)
z-score: 0.304 (inactive)
cell count: 4930

NC(=O)C(c1ccccc1)(c1ccc(F)cc1)c1ccc(F)cc1
z-score [5]: -0.117 (inactive)
z-score [6]: 0.34 (inactive)
z-score [7]: -0.0437 (inactive)
z-score [4]: 0.799 (inactive)
cell count [5]: 6820
cell count [6]: 6540
cell count [7]: 6770
cell count [4]: 6720

O=C1C(Nc2ccccc2)=CC(=O)c2ncccc21
z-score: 0.666 (inactive)
cell count: 3000

O=C(NNS(=O)(=O)c1ccccc1C(F)(F)F)c1cc2cc(Cl)ccc2o1
z-score [5]: -0.12 (inactive)
z-score [6]: -0.121 (inactive)
z-score [7]: -0.307 (inactive)
z-score [4]: -0.0108 (inactive)
cell count [5]: 7080
cell count [6]: 6790
cell count [7]: 7310
cell count [4]: 6850

CC=C(C)C(=O)OC1C(C)=C[C@]23C(=O)C(C=C(CO)C(O)[C@]12O)C1C(CC3C)C1(C)C (stereo partly specified)
z-score [5]: 1.37 (inactive)
z-score [6]: 1.94 (inactive)
z-score [7]: 1.83 (inactive)
z-score [4]: 1.83 (inactive)
cell count [5]: 6280
cell count [6]: 6170
cell count [7]: 6240
cell count [4]: 5670

CCCCCCCCCCCCCCCC(=O)NC[C@@H](C)O
z-score: -0.297 (inactive)
cell count: 5690

CCCCC/C=C\C=C1\C(=O)CC[C@@H]1C/C=C\CCCC(=O)O
z-score: -0.163 (inactive)
cell count: 5580

COc1ccc(C(=O)CC2(O)C(=O)Nc3c(Cl)ccc(Cl)c32)cc1 (stereo unspecified)
outcome: inactive; censored for cell count
z-score [5]: -0.53 (inactive)
z-score [6]: 0.329 (inactive)
z-score [7]: 3.41 (active)
cell count [5]: 7260
cell count [6]: 5870
cell count [7]: 2920

COc1ccc(C(=O)O)cc1
z-score [1]: -0.451 (inactive)
z-score [2]: -0.128 (inactive)
z-score [3]: -0.287 (inactive)
z-score [4]: -0.368 (inactive)
cell count [1]: 6090
cell count [2]: 5780
cell count [3]: 5670
cell count [4]: 5840

COc1ccc(C(=O)C(=O)c2ccc(OC)cc2)cc1
z-score [1]: -0.606 (inactive)
z-score [2]: -0.661 (inactive)
z-score [3]: -0.561 (inactive)
z-score [4]: -0.758 (inactive)
cell count [1]: 5520
cell count [2]: 5760
cell count [3]: 5480
cell count [4]: 5880

CCCCCCCCCCCCC(O)C(=O)O (stereo unspecified)
z-score: -0.554 (inactive)
cell count: 5820

CCCCC[C@@H](O)/C=C/[C@@H]1[C@@H](C/C=C\CCCC(=O)O)[C@@H](O)C[C@H]1O
z-score: -0.443 (inactive)
cell count: 5100

CCCCC[C@H](O)CC[C@H]1[C@H](O)CC(=O)[C@@H]1CCCCCCC(=O)O
z-score: 0.391 (inactive)
cell count: 5410

CCCCC[C@H](O)/C=C/[C@H]1C(=O)C=C[C@@H]1C/C=C\CCCC(=O)O
z-score: -0.0566 (inactive)
cell count: 4900

NCCCCN(Cc1nc2ccccc2[nH]1)C1CCCc2cccnc21 (stereo unspecified)
z-score [1]: -0.0283 (inactive)
z-score [2]: 0.157 (inactive)
z-score [3]: 0.36 (inactive)
z-score [4]: 2.01 (active)
cell count [1]: 5890
cell count [2]: 5860
cell count [3]: 5630
cell count [4]: 3290

CCCCC[C@@](C)(O)/C=C/[C@@H]1[C@@H](C/C=C\CCCC(=O)OC)[C@@H](O)C[C@H]1O
z-score: -0.104 (inactive)
cell count: 5030

CCCCC[C@H](O)/C=C/[C@@H]1c2cc(CCCCC(=O)O)n(-c3ccccc3)c2C[C@H]1O
z-score: -1.31 (inactive)
cell count: 6120

COc1cc2nccc(Oc3ccc(NC(=O)Nc4cc(C)on4)c(Cl)c3)c2cc1OC
outcome: inactive; censored for cell count
z-score [1]: -0.536 (inactive) and -0.288 (inactive)
z-score [2]: -0.724 (inactive) and -0.129 (inactive)
z-score [3]: -1.01 (inactive) and -0.967 (inactive)
z-score [4]: 5.93 (active)
cell count [1]: 4520 and 5260
cell count [2]: 4890 and 4760
cell count [3]: 4710 and 4870
cell count [4]: 1710

COc1cc(OC)c(NC(=O)Nc2cc(C)on2)cc1Cl
z-score [1]: -0.669 (inactive)
z-score [2]: -0.368 (inactive)
z-score [3]: -0.584 (inactive)
z-score [4]: -0.574 (inactive)
cell count [1]: 6520
cell count [2]: 5740
cell count [3]: 6660
cell count [4]: 5990

COC(=O)C(CCSC)NC(=O)c1ccc(NCC(N)CS)cc1-c1ccccc1 (stereo unspecified)
z-score [1]: -0.72 (inactive)
z-score [2]: -0.795 (inactive)
z-score [3]: -0.715 (inactive)
z-score [4]: -1.02 (inactive)
cell count [1]: 6120
cell count [2]: 6350
cell count [3]: 6090
cell count [4]: 5780

COc1ccc2c(c1)CN(C)CCS2
z-score [1]: -0.906 (inactive)
z-score [2]: -0.795 (inactive)
z-score [3]: -1.04 (inactive)
z-score [4]: -1.49 (inactive)
cell count [1]: 6210
cell count [2]: 6190
cell count [3]: 6290
cell count [4]: 6260

CCCCC[C@H](O)/C=C/[C@H]1C(=O)C[C@H](O)[C@@H]1C/C=C\CCCC(=O)NC(CO)CO
z-score: 1.15 (inactive)
cell count: 4420

CCCCC/C=C\C/C=C\C/C=C\C/C=C\CCCC(=O)NC[C@]1(C)CCC[C@]2(C)c3ccc(C(C)C)cc3CC[C@@H]12
z-score: -0.12 (inactive)
cell count: 4820

CCC(C)(C)C(=O)OC1CC(C)C=C2C=CC(C)C(CCC3CC(O)CC(=O)O3)[C@H]21 (stereo partly specified)
z-score [1]: -0.332 (inactive)
z-score [2]: -0.176 (inactive)
z-score [3]: -0.124 (inactive)
z-score [4]: 3.34 (active)
cell count [1]: 6550
cell count [2]: 6140
cell count [3]: 6050
cell count [4]: 2650
